GalR3 antagonist: GalR3 antagonists in HEK293 cells, primary screen, cell-based, fluorescence readout | Galanin receptor type 3 (Homo sapiens), O60755 | HEK293 GalR3-CNG cAMP membrane potential fluorescence; galR3 body fused to GalR1 C-terminus | inhibition, % at 3 µM | hit rate 0.44% among 360,000;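 active = inhibition above the screen-wide average plus 3 SD, cut at about 13% in these data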;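 also: forskolin and galanin both at EC90 stimulate the cells; cAMP rise reported by CNG channel membrane potential dye signal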
Gli-Sufu block: Gli-Sufu pathway antagonists, primary screen, luciferase luminescence, Sufu-KO-LIGHT cells, uHTS | Sufu-KO-LIGHT fibroblasts, Gli luciferase reporter luminescence | inhibition, % at 5 µM | hit rate 0.74% among 340,000 | AID 588413, 2011;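 active = inhibition above about 55%, limit read from the data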
NR2F2 inh: NR2F2 transcriptional activity inhibitors, primary screen, cell-based, luciferase reporter, HEK293T, luminescence; COUP transcription factor 2 (Homo sapiens), P24468; HEK293T NGFI-A luciferase reporter; inhibition, % at 8.6 µM; hit rate 0.7% among 370,000;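 active = inhibition above a per-plate cutoff, mean inhibition of test wells between control levels plus 3 SD, cut at about 38% in these data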;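 also: cells cotransfected with COUP-TFII expression vector driving the NGFI-A reporter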
Target sequence (P24468 whole entry, looked up): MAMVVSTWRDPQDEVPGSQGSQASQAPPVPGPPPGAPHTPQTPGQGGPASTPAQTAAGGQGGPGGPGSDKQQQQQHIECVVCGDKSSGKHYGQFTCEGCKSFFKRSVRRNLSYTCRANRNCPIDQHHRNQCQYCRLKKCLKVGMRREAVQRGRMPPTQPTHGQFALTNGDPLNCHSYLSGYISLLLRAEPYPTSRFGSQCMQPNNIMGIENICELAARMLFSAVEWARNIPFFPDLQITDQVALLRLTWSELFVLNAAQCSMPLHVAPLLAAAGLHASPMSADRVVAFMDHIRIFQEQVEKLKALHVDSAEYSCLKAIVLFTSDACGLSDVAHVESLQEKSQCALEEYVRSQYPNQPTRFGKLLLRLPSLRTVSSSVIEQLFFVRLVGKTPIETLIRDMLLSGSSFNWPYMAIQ
aDG glyco act: activators of alpha-DG glycosylation, primary screen, uHTS, Pro5-aDG cells, AlphaScreen | alpha-DG glycosylation AlphaScreen (IIH6); 0% Pro5, 100% B10-LARGE cell signal | activation, % at 10 µM | hit rate 0.22% among 360,000;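 active = activation of at least 8% versus controls, or a plate z-score of at least 8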;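 also: Pro5 are CHO cells carrying HIG-tagged alpha-DG that lacks glycosylation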
Env fusion inh: inhibitors of HIV-1 Env-driven cell-cell fusion, primary screen, HeLa-JRFL effector, CEM21 target cells, luciferase; inhibition, % at 12.3 µM; hit rate 1.1% among 360,000;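 active = mean replicate inhibition score of at least 50 and every replicate individually at or above 50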
Gli antag conf: Gli-SUFU pathway antagonists, confirmation, single concentration, luciferase luminescence, Sufu-KO-LIGHT cells. shares compounds with Gli-Sufu block. Gli luciferase reporter. inhibition, % at 5 µM. hit rate 40% among 2,500. AID 602428, 2012;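 active = mean inhibition at 5 µM reaching about 45%, limit read from the data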
SufuKO cytotox: cytotoxicity in Sufu-KO-LIGHT cells, confirmation, cytotoxicity control for Gli-SUFU antagonist project, cell-based, ATP luminescence, single concentration. shares compounds with Gli-Sufu block. cytotoxicity, % at 5 µM. hit rate 32% among 2,500;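 active = mean cytotoxicity at 5 µM above about 25%, limit read from the data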;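 also: cells exposed to compound overnight for roughly 16 to 18 hours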
Wnt3a counter: Wnt3a reporter signal inhibition, confirmation, counter-screen for Gli-SUFU antagonist project, Wnt-LIGHT cells, luminescence, single concentration. shares compounds with Gli-Sufu block. Wnt3a-driven luciferase reporter. inhibition, % at 6.25 µM. hit rate 20% among 2,500. AID 651995, 2013;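 active = mean inhibition above about 25%, limit read from the data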
Hits are given with their value; . = inactive; / = not tested or not shown; [ ] = remark or other dose. A selection: hits, their analogues and other compounds. The true share with any hit is near 2.1%.

SMILES	GalR3 antagonist	Gli-Sufu block	NR2F2 inh	aDG glyco act	Env fusion inh	Gli antag conf	SufuKO cytotox	Wnt3a counter
COc1cc2c(c(OC)c1OC)-c1ccc(N(C)CC(OC)OC)c(=O)cc1[C@@H](NC(C)=O)CC2	.	57	.	.	.	58	34	.
CCC(=O)N1C[C@@H](C)[C@@H](OC)CN(C)C(=O)c2ccc(NC(=O)Nc3ccc(Cl)cc3)cc2OC[C@@H]1C	/	/	/	/	.	/	/	/
CCCN1CCc2c(sc(NC(=O)c3ccc(S(=O)(=O)N4CCCC4)cc3)c2C(N)=O)C1	.	.	.	.	.	/	/	/
CCOC(=O)C1=C(C)OC(N)=C(C#N)C1c1cc2ccccc2nc1N1CCCCC1 (configuration not stated)	/	.	/	/	/	.	.	.
N#Cc1ccsc1NC(=O)CCN1CCN(C(c2ccccc2)c2ccccc2)CC1	.	.	.	.	.	.	.	.
C[C@H](CO)N1C[C@H](C)[C@H](CN(C)C(=O)Nc2ccc(F)cc2)Oc2ccc(NC(=O)Nc3cccc4ccccc34)cc2C1=O	/	/	/	/	.	/	/	/
C=CCCc1ccc(C#N)c(SCc2c(C(=O)OCC)c3cc(OC(C)=O)c(Br)cc3n2C)n1	/	73	/	.	/	85	43	41
COc1ccc(-c2c[n+]3c(n2-c2ccccc2)CCCCC3)cc1	.	84	.	.	.	85	35	34
CCOC(=O)c1ccc(NC(=O)CN2CCc3ccccc3C2)cc1	.	.	.	.	.	/	/	/
CCOC(=O)c1c(C)n(-c2ccc(C)cc2)c2c(C(C(C)=O)C(=O)O)c(Br)c(O)c(O)c12 (configuration not stated)	.	.	.	.	/	/	/	/
COc1cc(C(=O)NC2CCN(C)CC2)ccc1Nc1ncc2c(n1)N(Cc1ccccc1)CCC(=O)N2C	.	90.8	.	.	.	88.7	.	.
Cn1nc(CC(=O)Nc2ccc3c(c2)CCC3)c2ccccc2c1=O	.	72	.	.	79	68	41	.
Cc1ccc(C(=O)ONc2ccc(N=O)cc2)cc1	.	65.5	.	.	/	.	.	.
Cc1nn(C)cc1/C=C/C(=O)c1ccccc1	.	98.8	.	.	.	.	.	.
Cc1ccc(S(=O)(=O)Nc2ccc3c(c2)CC(=O)N([C@@H](C)CO)C[C@H](C)[C@H](CN(C)S(=O)(=O)c2ccccc2)O3)cc1	/	/	/	/	67.3[16.7 µM]	/	/	/
O=C(Nc1ccc(F)cc1F)c1csc(-c2ccccc2)n1	.	.	.	.	.	/	/	/
Cc1cnc(NC(=O)Nc2ccc(Cl)cc2)s1	.	76	.	.	.	49	.	.
Cc1noc(C)c1NC(=O)N(C)C[C@@H]1Oc2c(NC(=O)Nc3ccc(F)cc3)cccc2C(=O)N([C@@H](C)CO)C[C@H]1C	/	/	/	/	.	/	/	/
O=C(O)C[C@H]1C[C@H]2c3cc(NC(=O)Nc4ccccc4)ccc3O[C@H]2[C@H](CO)O1	/	/	/	/	.	/	/	/
COc1ccc(N2CCN(C3CC(=O)N(C)C3=O)CC2)cc1 (configuration not stated)	.	67	.	.	/	.	.	.
O=C(NNC(=O)c1cccc(Cl)c1)NNC(=O)c1cccc(Cl)c1	.	.	.	.	.	.	.	.
O=C(C[C@H]1CC[C@H](NC(=O)C2CC2)[C@H](CO)O1)NCC1CC1	/	/	/	/	.	/	/	/
COc1ccc(NC(=O)c2c(Nc3ccccc3)sc(C(=O)c3ccc(F)cc3)c2N)cc1	.	75	.	.	91	85	35	81
Cc1ccc(S(=O)(=O)Nc2ccc3c(c2)C(=O)N([C@@H](C)CO)C[C@H](C)[C@@H](CN(C)Cc2ccc(C(F)(F)F)cc2)OCCCC[C@H](C)O3)cc1	/	/	/	/	.	/	/	/
COc1cccc(C(=O)Nc2ccc3c(c2)C(=O)N(C)[C@@H]2CC[C@@H](CC(=O)NCC(F)(F)F)O[C@@H]2CO3)c1	/	/	/	/	.	/	/	/
SMILES	GalR3 antagonist	Gli-Sufu block	NR2F2 inh	aDG glyco act	Env fusion inh	Gli antag conf	SufuKO cytotox	Wnt3a counter
O=C(N/N=C/c1cc(Cl)ccc1O)c1ccc(Br)cc1	.	76	.	.	.	59	29	58
CCOc1ccc(-c2nc(CSCC(=O)NC3CCN(Cc4ccccc4)CC3)c(C)o2)cc1	.	/	.	.	.	/	/	/
Cc1cc(Nc2cccc(Br)c2)c2ccccc2n1	.	.	.	.	66.2	/	/	/
O=C(Cc1csc(Nc2nc(=S)[nH]c3ccccc23)n1)NCCCN1CCN(c2ccccc2F)CC1	.	86	.	.	.	.	.	.
COC(=O)c1cc(S(=O)(=O)N2CCN(c3ccc(C(C)=O)cc3)CC2)c[nH]1	.	62	.	.	.	.	.	.
CSc1nc2c(c(C(F)(F)F)n1)CC(C)CC2 (configuration not stated)	.	99	.	.	/	.	.	.
Cc1cccc(C)c1NC(=O)C1CCCN1S(=O)(=O)c1ccc(-c2ccc(=O)[nH]n2)s1 (configuration not stated)	.	.	.	.	.	.	.	34.9
CCN1/C(=C/c2ccc3ccccc3[n+]2CC)C=Cc2ccccc21	53.0	92.0	74.8	.	/	/	/	/
CCC(=O)N1CCCc2cc(S(=O)(=O)N3CCN(c4ncccn4)CC3)ccc21	/	.	.	.	.	/	/	/
COc1cccc(NC(=S)N2CCC(Cc3ccccc3)CC2)c1	.	.	.	.	.	.	.	.
O=C(CCNC(=O)C1CCN(S(=O)(=O)c2ccc(F)cc2)CC1)NCc1ccc(Cl)cc1	.	61	.	.	.	.	.	.
C[C@H]1CN([C@@H](C)CO)C(=O)Cc2cc(NC(=O)Nc3cccc4ccccc34)ccc2O[C@H]1CN(C)Cc1ccccc1	/	/	/	/	.	/	/	/
COc1ccccc1NC(=O)Nc1ccc2c(c1)C(=O)N(C)C[C@@H](OC)[C@H](C)CN(C)[C@H](C)CO2	/	/	/	/	.	/	/	/
Cc1ccc(-c2cc[n+](Cc3ccccc3)cc2)cc1	.	62	.	.	.	78	41	26
CC1(C)CC(=O)c2c(nc3ccccc3c2N)C1	.	.	.	.	/	/	/	/
C[C@H]1CN([C@@H](C)CO)C(=O)c2cc(-c3ccncc3)cnc2O[C@H]1CN(C)C(=O)c1ccncc1	/	/	/	/	.	/	/	/
COCC(=O)N(C)C[C@@H]1Oc2ncc(C#C[C@H](C)O)cc2C(=O)N([C@H](C)CO)C[C@H]1C	/	/	/	/	.	/	/	/
CC1(C)CC(=O)c2c(noc2-c2ccccc2)C1	.	75	.	.	.	.	28	.
CC(C)NC(=O)NCC[C@H]1CC[C@@H](NC(=O)Nc2ccccc2)[C@H](CO)O1	/	/	/	/	.	/	/	/
C[C@@H]1CN([C@H](C)CO)C(=O)c2cc(C3=CCCCC3)cnc2O[C@H]1CN(C)Cc1cccnc1	/	/	/	/	.	/	/	/
